The supplement of paper PMC10849652
Of roughly 8,800 targets only a part is listed; those with a hit were picked by preference. About 0.5% of all pairs of compound and target were hits.

Compound: Cc1cn(-c2cc(NC(=O)c3ccc(C)c(Nc4nccc(-c5cccnc5)n4)c3)cc(C(F)(F)F)c2)cn1 [nilotinib]
Test: log2 fold change, soluble protein after heating vs DMSO (PISA); higher = thermal stabilisation; K562 lysate, 10 uM; active = over 0.2 and 3.5 SD of the protein, either way, in both replicates (recomputed)
Method in brief: (§1)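 To prepare the extract, K562 pellets were dounce-homogenised in PBS pH 7.4 with 1 mM MgCl2, giving crude material at 1 mg/mL protein. This was treated with 10 μM compound for 30 min, then heated in aliquots for 3 min over 48°C-58°C before pooling and addition of NP-40 to 0.5% at 4°C. Centrifugation at 21,000xg for 90 min left soluble protein in the supernatant, which TMTpro 16plex LC-MS/MS quantified with equalised channel sums. Results are log-two fold changes in thermal stability compared with solvent controls, from duplicates.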

UniProt A6NDU8, sequence (A6NDU8 whole entry, looked up): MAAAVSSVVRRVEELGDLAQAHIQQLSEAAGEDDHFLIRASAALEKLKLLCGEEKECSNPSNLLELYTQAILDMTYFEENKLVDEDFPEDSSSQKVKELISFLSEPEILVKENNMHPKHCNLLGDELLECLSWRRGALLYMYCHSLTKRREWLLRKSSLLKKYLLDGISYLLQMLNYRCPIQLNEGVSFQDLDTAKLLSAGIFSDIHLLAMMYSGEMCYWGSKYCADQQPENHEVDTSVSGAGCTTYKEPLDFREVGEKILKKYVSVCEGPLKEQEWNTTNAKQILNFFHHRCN
UniProt P14635, sequence (P14635 whole entry, looked up): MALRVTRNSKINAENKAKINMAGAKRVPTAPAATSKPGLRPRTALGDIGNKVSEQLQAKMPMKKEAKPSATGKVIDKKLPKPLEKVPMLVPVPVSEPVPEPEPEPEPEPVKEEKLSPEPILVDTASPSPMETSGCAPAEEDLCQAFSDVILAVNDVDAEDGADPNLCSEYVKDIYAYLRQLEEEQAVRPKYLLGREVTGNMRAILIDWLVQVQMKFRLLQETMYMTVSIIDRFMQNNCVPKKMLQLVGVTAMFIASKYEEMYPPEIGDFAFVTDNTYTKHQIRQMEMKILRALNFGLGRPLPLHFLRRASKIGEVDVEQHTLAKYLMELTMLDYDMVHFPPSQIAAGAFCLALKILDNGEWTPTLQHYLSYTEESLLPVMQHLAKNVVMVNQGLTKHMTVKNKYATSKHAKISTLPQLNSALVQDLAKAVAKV
UniProt Q9HB09, sequence (Q9HB09 whole entry, looked up): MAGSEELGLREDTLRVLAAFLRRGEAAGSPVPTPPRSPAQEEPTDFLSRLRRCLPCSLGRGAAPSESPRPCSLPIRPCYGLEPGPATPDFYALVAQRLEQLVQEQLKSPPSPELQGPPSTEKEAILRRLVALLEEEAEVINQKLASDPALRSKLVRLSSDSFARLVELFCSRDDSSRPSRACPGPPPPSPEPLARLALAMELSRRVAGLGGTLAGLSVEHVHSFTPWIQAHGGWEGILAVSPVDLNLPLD
UniProt P24863, sequence (P24863 whole entry, looked up): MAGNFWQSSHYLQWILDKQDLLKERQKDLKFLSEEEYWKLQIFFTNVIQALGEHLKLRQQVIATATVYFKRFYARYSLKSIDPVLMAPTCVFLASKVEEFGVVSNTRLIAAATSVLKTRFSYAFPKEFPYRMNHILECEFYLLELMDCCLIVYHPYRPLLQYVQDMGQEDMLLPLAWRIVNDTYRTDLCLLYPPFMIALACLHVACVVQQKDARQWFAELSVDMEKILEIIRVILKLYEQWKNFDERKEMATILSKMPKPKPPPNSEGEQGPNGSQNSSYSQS
UniProt P25440, sequence (P25440 whole entry, looked up): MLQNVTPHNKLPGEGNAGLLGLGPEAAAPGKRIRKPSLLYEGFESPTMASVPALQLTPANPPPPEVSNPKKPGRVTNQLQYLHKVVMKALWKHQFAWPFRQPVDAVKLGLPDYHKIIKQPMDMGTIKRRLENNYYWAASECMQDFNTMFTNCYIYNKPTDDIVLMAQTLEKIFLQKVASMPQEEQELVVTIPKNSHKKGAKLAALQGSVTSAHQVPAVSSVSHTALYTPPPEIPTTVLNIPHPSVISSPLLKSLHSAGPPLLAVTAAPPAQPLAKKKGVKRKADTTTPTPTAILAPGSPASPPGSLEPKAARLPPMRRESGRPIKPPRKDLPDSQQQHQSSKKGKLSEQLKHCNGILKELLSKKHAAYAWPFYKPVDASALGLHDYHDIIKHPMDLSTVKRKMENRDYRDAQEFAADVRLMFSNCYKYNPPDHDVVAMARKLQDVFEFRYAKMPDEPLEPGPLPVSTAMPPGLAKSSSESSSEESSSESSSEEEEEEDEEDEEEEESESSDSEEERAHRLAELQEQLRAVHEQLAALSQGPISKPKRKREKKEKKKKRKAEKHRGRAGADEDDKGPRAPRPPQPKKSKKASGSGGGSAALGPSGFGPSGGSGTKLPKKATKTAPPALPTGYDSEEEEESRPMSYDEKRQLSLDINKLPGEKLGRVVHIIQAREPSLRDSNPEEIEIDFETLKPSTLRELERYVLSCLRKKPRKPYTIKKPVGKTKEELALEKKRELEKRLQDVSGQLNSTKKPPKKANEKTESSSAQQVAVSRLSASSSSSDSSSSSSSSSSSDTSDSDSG
UniProt Q13555, sequence (Q13555 whole entry, looked up): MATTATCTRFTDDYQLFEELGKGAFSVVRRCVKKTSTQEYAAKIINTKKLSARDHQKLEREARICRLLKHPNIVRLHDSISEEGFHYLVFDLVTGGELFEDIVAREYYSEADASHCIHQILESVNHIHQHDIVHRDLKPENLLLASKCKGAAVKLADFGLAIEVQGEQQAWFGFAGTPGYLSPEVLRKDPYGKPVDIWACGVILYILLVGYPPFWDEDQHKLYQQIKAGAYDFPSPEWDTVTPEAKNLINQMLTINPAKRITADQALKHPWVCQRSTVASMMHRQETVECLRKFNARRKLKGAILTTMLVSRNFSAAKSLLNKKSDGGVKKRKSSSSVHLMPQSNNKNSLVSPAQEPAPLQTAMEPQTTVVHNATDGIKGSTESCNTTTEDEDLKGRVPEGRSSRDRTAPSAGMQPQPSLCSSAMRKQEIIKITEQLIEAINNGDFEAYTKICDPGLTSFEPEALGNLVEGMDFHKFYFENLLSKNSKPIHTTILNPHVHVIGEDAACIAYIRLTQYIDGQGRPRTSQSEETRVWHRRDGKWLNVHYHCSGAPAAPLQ
UniProt Q9NXV6, sequence (Q9NXV6 whole entry, looked up): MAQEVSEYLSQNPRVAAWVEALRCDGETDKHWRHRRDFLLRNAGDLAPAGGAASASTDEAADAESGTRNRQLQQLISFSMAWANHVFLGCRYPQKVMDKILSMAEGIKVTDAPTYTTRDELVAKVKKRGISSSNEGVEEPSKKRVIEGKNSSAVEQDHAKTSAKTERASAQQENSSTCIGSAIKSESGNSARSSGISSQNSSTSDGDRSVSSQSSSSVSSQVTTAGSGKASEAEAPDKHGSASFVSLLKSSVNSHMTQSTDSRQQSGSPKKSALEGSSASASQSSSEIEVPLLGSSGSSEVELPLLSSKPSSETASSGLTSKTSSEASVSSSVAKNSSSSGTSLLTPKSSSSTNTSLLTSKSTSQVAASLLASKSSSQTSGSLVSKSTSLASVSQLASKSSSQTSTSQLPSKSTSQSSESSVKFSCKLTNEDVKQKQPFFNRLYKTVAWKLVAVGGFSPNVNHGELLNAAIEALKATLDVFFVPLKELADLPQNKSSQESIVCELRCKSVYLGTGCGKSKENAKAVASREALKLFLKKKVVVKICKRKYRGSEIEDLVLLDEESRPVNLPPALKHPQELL
UniProt Q13111, sequence (Q13111 whole entry, looked up): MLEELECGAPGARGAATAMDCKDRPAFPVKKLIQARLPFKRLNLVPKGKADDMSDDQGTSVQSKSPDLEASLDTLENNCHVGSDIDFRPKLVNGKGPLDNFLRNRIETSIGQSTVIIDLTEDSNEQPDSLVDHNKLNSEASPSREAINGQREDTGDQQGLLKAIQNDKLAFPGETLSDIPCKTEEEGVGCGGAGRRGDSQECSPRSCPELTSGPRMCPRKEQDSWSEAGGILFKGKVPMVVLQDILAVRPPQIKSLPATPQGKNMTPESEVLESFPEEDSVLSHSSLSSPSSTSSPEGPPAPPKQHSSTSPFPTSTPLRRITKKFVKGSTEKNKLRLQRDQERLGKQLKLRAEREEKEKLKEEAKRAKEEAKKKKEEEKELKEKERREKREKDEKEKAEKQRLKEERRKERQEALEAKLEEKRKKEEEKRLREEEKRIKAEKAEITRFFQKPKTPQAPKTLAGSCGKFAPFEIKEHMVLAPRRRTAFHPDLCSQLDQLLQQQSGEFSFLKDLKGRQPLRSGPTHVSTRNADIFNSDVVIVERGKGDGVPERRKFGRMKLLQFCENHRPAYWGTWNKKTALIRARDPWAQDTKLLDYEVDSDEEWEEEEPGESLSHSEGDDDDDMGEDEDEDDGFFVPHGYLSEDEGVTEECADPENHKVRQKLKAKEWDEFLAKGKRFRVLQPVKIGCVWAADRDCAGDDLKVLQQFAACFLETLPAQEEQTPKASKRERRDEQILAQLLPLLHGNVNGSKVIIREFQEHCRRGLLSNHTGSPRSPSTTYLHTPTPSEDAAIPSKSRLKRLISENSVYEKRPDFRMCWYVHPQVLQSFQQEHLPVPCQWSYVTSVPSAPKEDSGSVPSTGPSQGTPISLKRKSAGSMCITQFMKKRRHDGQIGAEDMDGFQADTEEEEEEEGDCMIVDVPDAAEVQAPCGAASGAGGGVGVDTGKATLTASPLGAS
UniProt Q8WUX2, sequence (Q8WUX2 whole entry, looked up): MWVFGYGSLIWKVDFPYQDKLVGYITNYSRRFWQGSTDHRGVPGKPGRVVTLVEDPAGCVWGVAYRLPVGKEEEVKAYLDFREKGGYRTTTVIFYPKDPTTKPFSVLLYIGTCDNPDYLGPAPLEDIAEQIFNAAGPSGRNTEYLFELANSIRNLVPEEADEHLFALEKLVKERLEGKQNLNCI
UniProt O60508, sequence (O60508 whole entry, looked up): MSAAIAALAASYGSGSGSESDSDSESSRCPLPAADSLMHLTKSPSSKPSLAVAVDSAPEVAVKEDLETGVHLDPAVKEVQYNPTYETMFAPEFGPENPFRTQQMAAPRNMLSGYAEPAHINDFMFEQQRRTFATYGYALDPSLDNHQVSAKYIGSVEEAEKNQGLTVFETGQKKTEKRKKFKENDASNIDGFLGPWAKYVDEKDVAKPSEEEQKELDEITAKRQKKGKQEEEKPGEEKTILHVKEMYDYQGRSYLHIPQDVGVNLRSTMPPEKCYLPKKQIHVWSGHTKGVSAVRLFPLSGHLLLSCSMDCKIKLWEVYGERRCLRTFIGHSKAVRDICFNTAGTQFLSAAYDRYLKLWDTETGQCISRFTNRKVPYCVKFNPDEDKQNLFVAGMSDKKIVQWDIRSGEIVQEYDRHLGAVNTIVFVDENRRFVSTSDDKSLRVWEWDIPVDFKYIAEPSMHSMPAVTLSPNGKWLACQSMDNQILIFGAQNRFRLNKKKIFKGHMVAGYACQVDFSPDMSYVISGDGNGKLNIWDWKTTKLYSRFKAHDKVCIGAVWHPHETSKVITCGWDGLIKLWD

log2 fold change, active:
CEP120 (UniProt Q8N960) 0.524

log2 fold change, inactive:
BLOC1S6 (UniProt Q9UL45) -0.073
BAG4 (UniProt O95429) -0.154
CCNC (UniProt P24863) 0.013
CALM2 (UniProt P0DP24) -0.009
CEP76 (UniProt Q8TAP6) -0.005
CDS2 (UniProt O95674) -0.035
CCAR2 (UniProt Q8N163) -0.001
CDKN2AIP (UniProt Q9NXV6) 0.002
BRD3 (UniProt Q15059) -0.069
C18orf25 (UniProt Q96B23) 0.139
CDAN1 (UniProt Q8IWY9) -0.029
ATAD1 (UniProt Q8NBU5) 0.073
CCT6A (UniProt P40227) -0.003
C5orf51 (UniProt A6NDU8) -0.061
CHCHD4 isoform 2 (UniProt Q8N4Q1) -0.029
CCPG1 isoform 5 (UniProt Q9ULG6) 0.067
CD63 (UniProt P08962) -0.053
CES2 isoform 4 (UniProt O00748) -0.073
CFDP1 (UniProt Q9UEE9) -0.008
AURKAIP1 (UniProt Q9NWT8) -0.072
CCDC186 (UniProt Q7Z3E2) -0.046
ATP13A1 (UniProt Q9HD20) 0.009
ATXN2 (UniProt Q99700) -0.04
CHCHD2 (UniProt Q9Y6H1) -0.102
CDC40 (UniProt O60508) -0.015
CCNK isoform 4 (UniProt O75909) 0.011
C18orf32 (UniProt Q8TCD1) 0.058
CHAF1A (UniProt Q13111) -0.027
CAMK2G isoform 8 (UniProt Q13555) -0.007
CBX1 (UniProt P83916) 0.006
ATP5PF isoform 2 (UniProt P18859) 0.059
CCNB1 (UniProt P14635) -0.04
BCL2L12 (UniProt Q9HB09) -0.12
ATP11A (UniProt P98196) -0.046
CAMK1 (UniProt Q14012) -0.086
CAMLG (UniProt P49069) 0.048
CHAC2 (UniProt Q8WUX2) 0.004
CANX isoform 2 (UniProt P27824) -0.006
BRD2 isoform 2 (UniProt P25440) 0.012

Compound: Cc1nc(Nc2n[nH]c3c2CN(C(=O)N[C@H](CN(C)C)c2ccccc2)C3(C)C)c2sccc2n1
Test: as above
Method in brief: as §1

log2 fold change, active:
CAMK2G isoform 8 (UniProt Q13555) 0.518

log2 fold change, inactive:
BLOC1S6 (UniProt Q9UL45) 0.036
BAG4 (UniProt O95429) -0.039
CCNC (UniProt P24863) 0.035
CALM2 (UniProt P0DP24) 0.014
CEP76 (UniProt Q8TAP6) -0.021
CDS2 (UniProt O95674) -0.093
CCAR2 (UniProt Q8N163) -0.016
CDKN2AIP (UniProt Q9NXV6) -0.023
BRD3 (UniProt Q15059) 0.074
CEP120 (UniProt Q8N960) -0.186
C18orf25 (UniProt Q96B23) -0.014
CDAN1 (UniProt Q8IWY9) 0.022
ATAD1 (UniProt Q8NBU5) -0.015
CCT6A (UniProt P40227) -0.004
C5orf51 (UniProt A6NDU8) 0.006
CHCHD4 isoform 2 (UniProt Q8N4Q1) 0.023
CCPG1 isoform 5 (UniProt Q9ULG6) 0.017
CD63 (UniProt P08962) 0.098
CES2 isoform 4 (UniProt O00748) -0.115
CFDP1 (UniProt Q9UEE9) 0.051
AURKAIP1 (UniProt Q9NWT8) -0.019
CCDC186 (UniProt Q7Z3E2) -0.056
ATP13A1 (UniProt Q9HD20) 0.004
ATXN2 (UniProt Q99700) 0.023
CHCHD2 (UniProt Q9Y6H1) 0.039
CDC40 (UniProt O60508) -0.026
CCNK isoform 4 (UniProt O75909) -0.03
C18orf32 (UniProt Q8TCD1) -0.078
CHAF1A (UniProt Q13111) 0.032
CBX1 (UniProt P83916) -0.003
ATP5PF isoform 2 (UniProt P18859) 0.046
CCNB1 (UniProt P14635) 0.037
BCL2L12 (UniProt Q9HB09) -0.007
ATP11A (UniProt P98196) -0.053
CAMK1 (UniProt Q14012) 0.04
CAMLG (UniProt P49069) -0.082
CHAC2 (UniProt Q8WUX2) 0.043
CANX isoform 2 (UniProt P27824) 0.008
BRD2 isoform 2 (UniProt P25440) 0.15
